According to PubChem BioAssay (EPA / NIEHS):
Inconclusive results are not listed. The source made the active and inactive calls. How the source made its calls, unless noted: active means hit-call score of the fitted dose curve at least 0.9, where 1 is the maximum; inactive means score below 0.9.

Legend:
[1] = BSK_3C_VCAM1: BioMAP Diversity Plus: 3C Assay for Vascular cell adhesion molecule 1 (VCAM1) Biomarker Activity (AID 2282999); conditions: BioMAP 3C HUVEC, VCAM1 ELISA, cytokine-stimulated; actives raise or lower the signal
Procedure, shortened: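 HUVEC primary cells, 24 h compound exposure; VCAM-1 by ELISA; gain/loss of signal fitted bidirectionally vs DMSO baseline.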

[2] = BSK_4H_Eotaxin3: BioMAP Diversity Plus: 4H Assay for Eotaxin 3 Biomarker Activity (AID 2283000); conditions: primary human endothelial cells (HUVEC); actives raise or lower the signal
Procedure, shortened: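 Readout is Eotaxin-3 (CCL26) level by ELISA in primary human umbilical vein endothelial cells harvested 24 h after chemical exposure; activity fitted in both directions against DMSO control.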

[3] = target: human Peroxisome Proliferator-activated Receptor delta (PPARd), PPARD (gene 5467) (UniProt Q03181); assay: ATG_PPARd_TRANS: Attagene TRANS-FACTORIAL HepG2 Assay for human Peroxisome Proliferator-activated Receptor delta (PPARd) (AID 2283002; active means hit-call score of the fitted dose curve at least 0.9, where 1 is the maximum)
Chain of human Peroxisome Proliferator-activated Receptor delta (PPARd), PPARD (gene 5467) (Q03181 whole entry, looked up, the tested form may be a part): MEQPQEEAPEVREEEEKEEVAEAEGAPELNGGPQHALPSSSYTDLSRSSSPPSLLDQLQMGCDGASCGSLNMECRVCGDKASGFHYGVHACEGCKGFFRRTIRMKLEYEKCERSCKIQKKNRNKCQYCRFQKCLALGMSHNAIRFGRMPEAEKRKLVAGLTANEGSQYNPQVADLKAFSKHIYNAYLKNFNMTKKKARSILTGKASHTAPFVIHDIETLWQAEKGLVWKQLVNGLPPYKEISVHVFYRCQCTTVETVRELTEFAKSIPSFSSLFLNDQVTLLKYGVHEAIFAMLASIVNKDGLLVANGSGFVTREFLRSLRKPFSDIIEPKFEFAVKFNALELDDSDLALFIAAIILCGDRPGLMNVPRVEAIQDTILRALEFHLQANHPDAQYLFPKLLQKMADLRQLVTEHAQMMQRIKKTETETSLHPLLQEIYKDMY
Procedure, shortened: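 HepG2 cells transiently transfected with GAL4-UAS multiplexed reporter units driven by exogenous chimeric NR-GAL4 proteins; 24 h compound exposure. Reporter mRNA measured by RT-PCR, 6-FAM primer extension, HpaI digestion and capillary electrophoresis; gain of signal fitted relative to DMSO.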

[4] = read-out: Intercellular Adhesion Molecule 1 (ICAM1), ICAM1 (gene 3383); assay: BSK_3C_ICAM1: BioMAP Diversity Plus: 3C Assay for Intercellular Adhesion Molecule 1 (ICAM1) Biomarker Activity (AID 2283003); conditions: primary human endothelial cells (HUVEC); actives raise or lower the signal
Procedure, shortened: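 Chemicals are dosed onto primary human umbilical vein endothelium (3C system). After 24 h, ICAM-1 is measured by ELISA, and responses are fitted bidirectionally relative to DMSO.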

[5] = BSK_3C_Proliferation: Cell Proliferation Assessment in the BioMAP Diversity Plus: 3C Assay (AID 2283006); conditions: primary human endothelial cells (HUVEC);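 on AC50: potency may reflect either rise or fall in cell number versus DMSO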
Procedure, shortened: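 Cells (human umbilical vein endothelial, sub-confluent) receive test chemical; after 48 h they are fixed in 10% trichloroacetic acid, stained with 0.1% SRB and read at 560 nm. Activity is referenced to DMSO, fitting increases and decreases.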

[6] = target: Peroxisome proliferator-activated receptor gamma (Homo sapiens) (UniProt P37231); assay: ATG_PPARg_TRANS: Attagene TRANS-FACTORIAL HepG2 Assay for human Peroxisome Proliferator-activated Receptor-gamma (PPARg) (AID 2283007; active means hit-call score of the fitted dose curve at least 0.9, where 1 is the maximum)
Procedure, shortened: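 HepG2 cells transiently transfected with multiplexed GAL4-UAS reporter units and exogenous chimeric NR-Gal4 proteins; reporter mRNA quantified after 24 h compound exposure by RT-PCR, fluorescent labelling, HpaI digestion and capillary electrophoresis; gain-of-signal fitted versus DMSO baseline.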

[7] = target: Nuclear receptor subfamily 1 group I member 2 (Homo sapiens) (UniProt O75469); assay: ATG_PXR_TRANS: Attagene TRANS-FACTORIAL HepG2 Assay for human Pregnane X Receptor (PXR) (AID 2283008; active means hit-call score of the fitted dose curve at least 0.9, where 1 is the maximum)
Chain of Nuclear receptor subfamily 1 group I member 2 (Homo sapiens) (O75469 whole entry, looked up, the tested form may be a part): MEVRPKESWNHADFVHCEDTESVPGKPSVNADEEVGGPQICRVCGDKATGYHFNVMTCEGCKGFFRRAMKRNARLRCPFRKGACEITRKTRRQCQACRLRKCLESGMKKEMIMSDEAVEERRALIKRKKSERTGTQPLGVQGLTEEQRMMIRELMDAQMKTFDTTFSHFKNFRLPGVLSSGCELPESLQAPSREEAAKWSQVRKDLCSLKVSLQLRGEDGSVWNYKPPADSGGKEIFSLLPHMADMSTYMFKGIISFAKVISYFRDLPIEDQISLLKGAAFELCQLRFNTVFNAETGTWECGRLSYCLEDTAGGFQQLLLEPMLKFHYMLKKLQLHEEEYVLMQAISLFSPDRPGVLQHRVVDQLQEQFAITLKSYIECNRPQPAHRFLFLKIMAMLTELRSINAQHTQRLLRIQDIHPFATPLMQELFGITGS
Procedure, shortened: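 Transient HepG2 transfectants carrying multiplexed reporter transcription units; PXR activity read through a Gal4 chimera. 24 h exposure. RT-PCR/CE fluorescence; upward curve fit referenced to DMSO.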

[8] = target: human RAR-related Orphan Receptor gamma (RORg), RORC (gene 6097) (UniProt P51449); assay: ATG_RORg_TRANS: Attagene TRANS-FACTORIAL HepG2 Assay for human RAR-related Orphan Receptor gamma (RORg) (AID 2283011; active means hit-call score of the fitted dose curve at least 0.9, where 1 is the maximum)
Chain of human RAR-related Orphan Receptor gamma (RORg), RORC (gene 6097) (P51449 whole entry, looked up, the tested form may be a part): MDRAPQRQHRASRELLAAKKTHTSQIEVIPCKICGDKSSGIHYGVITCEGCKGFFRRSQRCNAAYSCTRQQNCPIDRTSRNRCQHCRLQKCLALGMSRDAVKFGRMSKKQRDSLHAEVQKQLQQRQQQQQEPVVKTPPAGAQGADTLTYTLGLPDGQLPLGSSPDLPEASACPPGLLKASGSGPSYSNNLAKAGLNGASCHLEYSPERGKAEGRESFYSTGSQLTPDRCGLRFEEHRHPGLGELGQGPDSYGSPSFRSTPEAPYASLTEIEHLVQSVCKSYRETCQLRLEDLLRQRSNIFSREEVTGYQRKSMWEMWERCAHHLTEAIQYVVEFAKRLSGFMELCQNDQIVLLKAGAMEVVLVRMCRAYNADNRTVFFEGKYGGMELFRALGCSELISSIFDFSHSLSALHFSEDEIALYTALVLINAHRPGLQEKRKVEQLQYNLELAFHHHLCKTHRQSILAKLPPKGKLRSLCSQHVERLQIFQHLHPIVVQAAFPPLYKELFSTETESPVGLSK
Procedure, shortened: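 Transient MRTU transfection of HepG2 (TRANS format, exogenous NR-Gal4 chimera). 24 h dosing. Total RNA → oligo(dT) RT → PCR → 6-FAM labelling → HpaI cut → CE. Gain vs DMSO.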

[9] = target: Retinoic acid receptor RXR-alpha (Homo sapiens) (UniProt P19793); assay: ATG_RXRa_TRANS: Attagene TRANS-FACTORIAL HepG2 Assay for human Retinoid X Receptor alpha (RXRa) (AID 2283012; active means hit-call score of the fitted dose curve at least 0.9, where 1 is the maximum)
Chain of Retinoic acid receptor RXR-alpha (Homo sapiens) (P19793 whole entry, looked up, the tested form may be a part): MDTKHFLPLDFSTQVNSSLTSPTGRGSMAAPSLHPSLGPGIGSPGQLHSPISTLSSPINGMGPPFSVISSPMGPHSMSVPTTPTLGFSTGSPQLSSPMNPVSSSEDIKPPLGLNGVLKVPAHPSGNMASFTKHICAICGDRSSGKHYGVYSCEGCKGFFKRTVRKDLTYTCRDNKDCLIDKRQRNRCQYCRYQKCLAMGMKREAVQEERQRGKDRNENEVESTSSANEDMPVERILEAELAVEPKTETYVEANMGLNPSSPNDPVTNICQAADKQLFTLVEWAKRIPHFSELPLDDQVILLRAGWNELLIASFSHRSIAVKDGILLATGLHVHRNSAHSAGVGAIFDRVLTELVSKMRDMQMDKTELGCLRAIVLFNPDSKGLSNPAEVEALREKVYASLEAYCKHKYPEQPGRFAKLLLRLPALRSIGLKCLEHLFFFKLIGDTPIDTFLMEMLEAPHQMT
Procedure, shortened: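 Measures exogenous chimeric NR-GAL4 activity in transfected HepG2 liver cells after 24 h of dosing. Induced reporter mRNA was detected by RT-PCR with capillary electrophoresis, and gain of signal was analysed against DMSO.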

[10] = read-out: E-selectin (Homo sapiens) (UniProt P16581); assay: BSK_3C_Eselectin: BioMAP Diversity Plus: 3C Assay for Eselectin Biomarker Activity (AID 2283015); conditions: primary human endothelial cells (HUVEC); actives raise or lower the signal
Procedure, shortened: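 HUVEC, 3C stimulation; compound exposure 24 h; E-selectin by ELISA; gain- or loss-of-signal fitted bidirectionally vs DMSO baseline.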

[11] = read-out: Interleukin-1 alpha (IL1a), IL1A (gene 3552); assay: BSK_BE3C_IL1a: BioMAP Diversity Plus: BE3C Assay for Interleukin-1 alpha (IL1a) Biomarker Activity (AID 2283016); conditions: primary human bronchial epithelial cells; actives raise or lower the signal
Procedure, shortened: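 Signal from IL-1a ELISA, taken 24 h after chemical dosing of human bronchial epithelial cells, is compared with DMSO as baseline using bidirectional curve fitting.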

[12] = read-out: Monocyte Chemoattractant Protein-1 (MCP1), CCL2 (gene 6347); assay: BSK_3C_MCP1: BioMAP Diversity Plus: 3C Assay for Monocyte Chemoattractant Protein-1 (MCP1) Biomarker Activity (AID 2283017); conditions: primary human endothelial cells (HUVEC); actives raise or lower the signal
Procedure, shortened: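 HUVEC, 3C system; 24 h chemical exposure; MCP-1 by ELISA; bidirectional curve fit vs DMSO baseline.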

[13] = read-out: Monocyte Chemoattractant Protein-1 (MCP1), CCL2 (gene 6347); assay: BSK_4H_MCP1: BioMAP Diversity Plus: 4H Assay for Monocyte Chemoattractant Protein-1 (MCP1) Biomarker Activity (AID 2283018); conditions: primary human endothelial cells (HUVEC); actives raise or lower the signal
Procedure, shortened: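 Endothelial cells from umbilical vein were treated with test chemical, then after 24 h MCP-1 levels were quantified by ELISA; endpoint values came from bidirectional fitting with DMSO as baseline of activity.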

[14] = target: human Retinoic Acid Receptor beta (RARb), RARB (gene 5915) (UniProt P10826); assay: ATG_RARb_TRANS: Attagene TRANS-FACTORIAL HepG2 Assay for human Retinoic Acid Receptor beta (AID 2283004; active means hit-call score of the fitted dose curve at least 0.9, where 1 is the maximum)
Chain of human Retinoic Acid Receptor beta (RARb), RARB (gene 5915) (P10826 whole entry, looked up, the tested form may be a part): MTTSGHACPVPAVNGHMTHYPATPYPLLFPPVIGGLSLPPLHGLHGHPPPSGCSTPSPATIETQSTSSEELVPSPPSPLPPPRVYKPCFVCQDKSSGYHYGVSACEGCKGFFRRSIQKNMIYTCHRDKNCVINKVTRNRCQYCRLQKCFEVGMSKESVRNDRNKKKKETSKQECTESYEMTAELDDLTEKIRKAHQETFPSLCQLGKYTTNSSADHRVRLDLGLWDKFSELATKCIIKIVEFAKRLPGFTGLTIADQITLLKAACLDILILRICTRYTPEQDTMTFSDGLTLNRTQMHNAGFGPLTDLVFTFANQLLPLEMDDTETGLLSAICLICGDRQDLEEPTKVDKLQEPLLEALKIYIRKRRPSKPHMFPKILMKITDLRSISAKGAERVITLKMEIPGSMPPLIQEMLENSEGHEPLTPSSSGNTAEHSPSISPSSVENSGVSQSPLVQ
Procedure, shortened: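 Readout is reporter mRNA induction: RNA reverse-transcribed, PCR-amplified, FAM-labelled, HpaI-cut and resolved by capillary electrophoresis. Transiently transfected HepG2 cells carrying exogenous NR–Gal4 chimeras were dosed for 24 h; activity fitted upward relative to DMSO.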

[15] = target: Retinoic acid receptor alpha (Homo sapiens) (UniProt P10276); assay: ATG_RARa_TRANS: Attagene TRANS-FACTORIAL HepG2 Assay for human Retinoic Acid Receptor alpha (RARa) (AID 2283005; active means hit-call score of the fitted dose curve at least 0.9, where 1 is the maximum)
Chain of Retinoic acid receptor alpha (Homo sapiens) (P10276 whole entry, looked up, the tested form may be a part): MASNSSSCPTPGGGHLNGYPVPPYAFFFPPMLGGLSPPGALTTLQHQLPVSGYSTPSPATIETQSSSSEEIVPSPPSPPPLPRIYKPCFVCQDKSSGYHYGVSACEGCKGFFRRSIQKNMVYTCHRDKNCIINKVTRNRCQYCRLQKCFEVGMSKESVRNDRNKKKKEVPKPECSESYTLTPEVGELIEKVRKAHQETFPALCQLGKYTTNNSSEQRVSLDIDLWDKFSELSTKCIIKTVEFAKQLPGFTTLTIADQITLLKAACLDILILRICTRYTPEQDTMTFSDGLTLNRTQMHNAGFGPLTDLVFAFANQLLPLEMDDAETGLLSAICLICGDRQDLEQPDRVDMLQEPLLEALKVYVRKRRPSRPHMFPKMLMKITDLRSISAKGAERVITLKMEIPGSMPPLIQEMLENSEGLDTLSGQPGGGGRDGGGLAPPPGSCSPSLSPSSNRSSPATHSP
Procedure, shortened: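 HepG2 transiently transfected with multiplex GAL4-UAS reporter units including a human RARa–GAL4 chimera; 24 h compound exposure. Reporter mRNA quantified by RT-PCR, 6-FAM labeling and capillary electrophoresis; gain of signal versus DMSO.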

[16] = target: human Retinoic Acid Receptor gamma (RARg), RARG (gene 5916) (UniProt P13631); assay: ATG_RARg_TRANS: Attagene TRANS-FACTORIAL HepG2 Assay for human Retinoic Acid Receptor gamma (RARg) (AID 2283009; active means hit-call score of the fitted dose curve at least 0.9, where 1 is the maximum)
Chain of human Retinoic Acid Receptor gamma (RARg), RARG (gene 5916) (P13631 whole entry, looked up, the tested form may be a part): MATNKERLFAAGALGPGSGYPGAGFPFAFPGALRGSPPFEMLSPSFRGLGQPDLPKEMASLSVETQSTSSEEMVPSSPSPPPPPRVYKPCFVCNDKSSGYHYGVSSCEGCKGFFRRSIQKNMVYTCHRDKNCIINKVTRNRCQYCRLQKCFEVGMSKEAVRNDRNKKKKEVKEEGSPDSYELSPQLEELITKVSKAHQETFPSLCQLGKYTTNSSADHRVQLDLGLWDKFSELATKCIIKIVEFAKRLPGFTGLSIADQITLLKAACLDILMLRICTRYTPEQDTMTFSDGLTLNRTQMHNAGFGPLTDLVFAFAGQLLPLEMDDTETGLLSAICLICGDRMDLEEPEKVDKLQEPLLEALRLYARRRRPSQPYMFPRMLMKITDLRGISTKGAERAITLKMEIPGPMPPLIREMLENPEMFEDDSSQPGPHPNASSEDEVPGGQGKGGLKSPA
Procedure, shortened: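 TRANS format measured activity of exogenous NR-GAL4 fusion (RARg) in transfected HepG2 liver cells after 24 h dosing. Induced reporter RNA was detected by RT-PCR/capillary electrophoresis fluorescence, analysed in the positive direction against DMSO.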

[17] = target: human RAR-related Orphan Receptor beta (RORb), RORB (gene 6096) (UniProt Q92753); assay: ATG_RORb_TRANS: Attagene TRANS-FACTORIAL HepG2 Assay for human RAR-related Orphan Receptor beta (RORb) (AID 2283010; active means hit-call score of the fitted dose curve at least 0.9, where 1 is the maximum)
Chain of human RAR-related Orphan Receptor beta (RORb), RORB (gene 6096) (Q92753 whole entry, looked up, the tested form may be a part): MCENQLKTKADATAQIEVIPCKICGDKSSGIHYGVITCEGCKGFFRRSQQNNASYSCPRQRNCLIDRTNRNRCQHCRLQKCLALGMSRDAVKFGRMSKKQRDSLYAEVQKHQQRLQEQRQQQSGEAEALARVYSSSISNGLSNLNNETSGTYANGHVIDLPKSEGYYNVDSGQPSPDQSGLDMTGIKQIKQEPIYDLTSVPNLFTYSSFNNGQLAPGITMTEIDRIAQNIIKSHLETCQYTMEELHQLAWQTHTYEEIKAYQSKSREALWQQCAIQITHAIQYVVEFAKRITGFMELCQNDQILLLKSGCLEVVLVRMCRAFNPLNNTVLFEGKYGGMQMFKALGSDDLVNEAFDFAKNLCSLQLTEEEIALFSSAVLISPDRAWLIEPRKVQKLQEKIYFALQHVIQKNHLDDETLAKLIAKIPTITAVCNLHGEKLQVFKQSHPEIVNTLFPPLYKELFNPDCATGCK
Procedure, shortened: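 Transfect HepG2 with multiple GAL4-UAS reporter transcription units; dose chemicals for 24 h; isolate RNA, reverse-transcribe and PCR-amplify reporter sequences; label, digest and resolve fragments by capillary electrophoresis; fit increases relative to DMSO.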

[18] = target: human Thyroid Receptor alpha (THRa1), THRA (gene 7067) (UniProt P10827); assay: ATG_THRa1_TRANS: Attagene TRANS-FACTORIAL HepG2 Assay for human Thyroid Receptor alpha (THRa1) (AID 2283014; active means hit-call score of the fitted dose curve at least 0.9, where 1 is the maximum)
Chain of human Thyroid Receptor alpha (THRa1), THRA (gene 7067) (P10827 whole entry, looked up, the tested form may be a part): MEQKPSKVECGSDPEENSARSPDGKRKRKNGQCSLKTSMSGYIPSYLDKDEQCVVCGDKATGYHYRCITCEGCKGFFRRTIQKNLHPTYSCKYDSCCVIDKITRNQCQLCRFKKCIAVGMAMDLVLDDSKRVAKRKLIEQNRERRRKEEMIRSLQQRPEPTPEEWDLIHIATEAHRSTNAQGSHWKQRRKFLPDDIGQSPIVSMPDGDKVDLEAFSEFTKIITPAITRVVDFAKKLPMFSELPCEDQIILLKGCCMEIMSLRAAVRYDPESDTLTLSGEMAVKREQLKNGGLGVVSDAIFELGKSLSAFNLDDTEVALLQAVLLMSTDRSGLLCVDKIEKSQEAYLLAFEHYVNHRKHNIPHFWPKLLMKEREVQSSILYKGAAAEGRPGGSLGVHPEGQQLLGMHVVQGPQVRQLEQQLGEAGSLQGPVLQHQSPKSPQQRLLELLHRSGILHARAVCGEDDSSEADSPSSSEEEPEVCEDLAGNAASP
Procedure, shortened: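 Transient HepG2 transfection, NR-Gal4 chimera driving GAL4-UAS reporters; 24 h compound exposure; total RNA, oligo(dT) RT, PCR, fluorescent primer extension, capillary electrophoresis. Upward direction vs DMSO control.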

[19] = target: human Retinoid X Receptor beta (RXRb), RXRB (gene 6257) (UniProt P28702); assay: ATG_RXRb_TRANS: Attagene TRANS-FACTORIAL HepG2 Assay for human Retinoid X Receptor beta (RXRb) (AID 2283013; active means hit-call score of the fitted dose curve at least 0.9, where 1 is the maximum)
Chain of human Retinoid X Receptor beta (RXRb), RXRB (gene 6257) (P28702 whole entry, looked up, the tested form may be a part): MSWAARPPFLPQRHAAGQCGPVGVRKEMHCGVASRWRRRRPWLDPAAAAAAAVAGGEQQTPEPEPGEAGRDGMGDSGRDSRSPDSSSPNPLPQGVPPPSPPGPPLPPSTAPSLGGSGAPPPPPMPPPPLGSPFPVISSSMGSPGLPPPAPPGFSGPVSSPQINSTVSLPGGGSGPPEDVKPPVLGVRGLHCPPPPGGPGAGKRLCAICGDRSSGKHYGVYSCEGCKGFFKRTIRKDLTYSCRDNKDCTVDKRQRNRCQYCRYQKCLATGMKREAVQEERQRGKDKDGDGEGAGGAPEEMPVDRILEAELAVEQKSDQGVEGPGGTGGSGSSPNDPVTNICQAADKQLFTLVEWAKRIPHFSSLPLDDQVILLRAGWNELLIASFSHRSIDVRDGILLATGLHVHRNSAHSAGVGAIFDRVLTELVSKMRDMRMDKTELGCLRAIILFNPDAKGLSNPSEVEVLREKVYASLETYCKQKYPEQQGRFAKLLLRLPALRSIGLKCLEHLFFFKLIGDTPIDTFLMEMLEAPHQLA
Procedure, shortened: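 Chimeric receptor-Gal4 activity was assessed in transiently transfected human HepG2 cells after 24 h exposure. Transcripts from GAL4-UAS reporters were quantified by fluorescent RT-PCR and capillary electrophoresis, with DMSO as negative control and baseline.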

Measured: AC50

CCC(CC)Nc1c([N+](=O)[O-])cc(C)c(C)c1[N+](=O)[O-]
active: [1] 17.1 µM | [5] 29.2 µM | [6] 73.2 µM | [7] 27.6 µM | [10] 31.2 µM | [12] 36.6 µM | [13] 22.4 µM
inactive: [2] | [3] | [4] | [8] | [9] | [11]

S=C1NCCN1
not listed: [3] | [9] | [15] | [16] | [17] | [18] | [19]
inactive: all other assays above

COc1cccc(C(=O)NN(C(=O)c2cc(C)cc(C)c2)C(C)(C)C)c1C
not listed: [3] | [8] | [9] | [16] | [17] | [18] | [19]
inactive: all other assays above

CCCCN(CC)c1c([N+](=O)[O-])cc(C(F)(F)F)cc1[N+](=O)[O-]
active: [5] 31.6 µM | [7] 14.4 µM
not listed: [3] | [8] | [17] | [18] | [19]
inactive: all other assays above

CCCOc1nn(C(=O)NS(=O)(=O)c2ccccc2C(=O)OC)c(=O)n1C
active: [1] 1.09 µM
not listed: [3] | [8] | [14] | [15] | [19]
inactive: all other assays above

CC(=NC#N)N(C)Cc1ccc(Cl)nc1
not listed: [3] | [14] | [18] | [19]
inactive: all other assays above

CCCCOC(=O)c1ccccc1C(=O)O
not listed: [7] | [14] | [15] | [16]
inactive: all other assays above

COP(=O)(NC(C)=O)SC (stereo unspecified)
not listed: [3] | [7] | [14] | [15] | [16] | [19]
inactive: all other assays above

CSc1nnc(C(C)(C)C)c(=O)n1N
not listed: [3] | [6] | [7] | [8]
inactive: all other assays above

CC1(C(=O)Nc2ccc(O)c(Cl)c2Cl)CCCCC1
active: [6] 50 µM | [7] 9.83 µM
not listed: [14] | [15] | [16] | [17] | [18] | [19]
inactive: all other assays above

CCC(=O)Nc1ccc(Cl)c(Cl)c1
not listed: [3] | [16] | [17] | [18] | [19]
inactive: all other assays above

CCOP(=S)(OCC)Oc1cc(C)nc(C(C)C)n1
active: [6] 50 µM
not listed: [8] | [14] | [15] | [16] | [17] | [19]
inactive: all other assays above

CSC1=N[C@@](C)(c2ccccc2)C(=O)N1Nc1ccccc1
active: [2] 25.3 µM | [5] 18.9 µM | [10] 6.26 µM | [13] 27.8 µM
not listed: [8] | [14] | [15] | [16] | [17] | [19]
inactive: all other assays above

O=c1ccc(=O)[nH][nH]1
not listed: [3] | [14] | [15] | [16] | [19]
inactive: all other assays above

CCCSP(=O)(OCC)SCCC
not listed: [3] | [8] | [18] | [19]
inactive: all other assays above

CCOP(=O)(OCC)Oc1cc(C)nc(C(C)C)n1
not listed: [7] | [9] | [14] | [15] | [16] | [17] | [18] | [19]
inactive: all other assays above

CCOP(=O)(SC(C)CC)N1CCSC1=O (stereo unspecified)
not listed: [3] | [8] | [9] | [16] | [18] | [19]
inactive: all other assays above

CCc1cccc(C)c1N(C(=O)CCl)C(C)COC (stereo unspecified)
active: [6] 13.5 µM
not listed: [3] | [8] | [9] | [15] | [16] | [17] | [18]
inactive: all other assays above
